Bioassay records as filed in PubChem BioAssay.
HCMV antiviral: qHTS Assay for inhibitors of the human cytomegalovirus (HCMV); HFF cells, HCMV-luciferase reporter, 72 h; hits give low values; activity change, negative = inhibition, % at 57.5 µM; actives 4.5% (n = 410,000); in the data active means activity change below about -60%; inconclusive means no clear call, values can overlap the other calls; inactive means above about -39%
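Steps: HFFs plated, 16 h 37C; compounds added; HCMV-luciferase added to MOI 1 PFU/cell; 72 h 37C; OneGlo reagent, 5 min room temperature; luminescence read, normalized to controls.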
VACV Venus inh: qHTS for Stage-Specific Inhibitors of Vaccinia Orthopoxvirus: Venus Reporter Primary qHTS; Vaccinia virus Venus reporter expression, fluorescence; actives 0.46% (n = 330,000); Potency, µM (titrated, usually from 36.5 µM), actives largely listed as inhibitors; calls by dose curve; tested in A549 cells; further: nearly all actives have a fitted effect of over 30% in size
FMDV antiviral: High Throughput Screening for Foot and Mouth Disease Virus Antivirals | FMDV antiviral cell-based qHTS | Potency, µM (top dose mostly 57.9 µM), actives largely listed as inhibitors | actives 1.2% (n = 410,000) | AID 1159524, 2015; calls by dose curve; tested in HEK293T cells; further: read-out not given here; nearly all actives have a fitted effect of over 45% in size
Vaccinia mCherry: qHTS for Stage-Specific Inhibitors of Vaccinia Orthopoxvirus: mCherry Reporter Primary qHTS. Vaccinia virus mCherry reporter infection, fluorescence. Potency, µM (doses to about 36.5 µM), most hits filed as inhibitors. actives 0.63% (n = 310,000); calls by dose curve; tested in A549 cells; further: nearly all actives have a fitted effect of over 35% in size
HCV inh: qHTS Assay for Inhibitors of Hepatitis C Virus (HCV) | Huh7.5.1 HCVcc-Cre infection, luciferase reporter, 44 h | Potency, µM (highest dose often 41.8 µM), hits mostly inhibitors | actives 3.4% (n = 340,000); active means well fitted inhibition curve with a large enough effect; inconclusive means small, poorly fitted or top-dose-only effect, or another doubt; inactive means no such curve, though single readings can be large or run the other way
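Seed cells (1,000/well) for 4 h; treat with compound and infect with HCVcc-Cre, moi about 0.5. Incubate 44 h, then detect luciferase activity.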
Large screens that a line does not name were inactive. Most compounds without a hit are left out; they make up all but 7.3% or so of the library.

COc1ccccc1/C=N/NC(=O)c1ccc(Br)cc1	Vaccinia mCherry inconclusive
O=[N+]([O-])c1cc(Cl)c(O)c(-[n+]2c(-c3ccccc3)cc(-c3ccccc3)cc2-c2ccccc2)c1	HCMV antiviral -75.0, HCV inh inconclusive (no result: VACV Venus inh, Vaccinia mCherry)
Cc1ccc(S(=O)(=O)N(C)c2cccc3c2S(=O)(=O)N([C@H](C)c2ccccc2)C[C@@H](COCc2ccccc2)O3)cc1	HCMV antiviral -65 (no result: VACV Venus inh, FMDV antiviral, Vaccinia mCherry, HCV inh)
N#C/C(=C\c1cccc(O)c1)C(=O)O	none (no result: HCMV antiviral, HCV inh)
Cc1nc2scc(C)n2c(=O)c1S(=O)(=O)Nc1ccc(OC(F)(F)F)cc1	none (no result: VACV Venus inh, Vaccinia mCherry)
CCn1cc(CN2CCC(n3nccc3NC(=O)c3cccc(F)c3)CC2)cn1	none
COc1cc(-c2nc(-c3ccc(NC(=O)c4ccc(Br)o4)cc3)no2)cc(OC)c1OC	HCV inh inconclusive (no result: VACV Venus inh, Vaccinia mCherry)
COc1ccc(CC(=O)Nc2ccc(-c3noc(-c4ccccc4OC)n3)cc2)cc1	HCV inh inconclusive (no result: VACV Venus inh, Vaccinia mCherry)
CCN(CC)c1ccc(C(=O)N/N=C/c2ccccc2OC(F)F)cc1	HCV inh 11µM (no result: VACV Venus inh, Vaccinia mCherry)
CCN1C(=O)[C@H]2[C@@H](c3ccc(C(F)(F)F)cc3)N[C@]3(CCCN(CC4CCCCC4)C3=O)[C@H]2C1=O	none (no result: HCV inh)
COC(=O)C1=C(c2ccc(Cl)c(C(F)(F)F)c2)C[C@@H]2CC[C@H]1N2C(=O)N1CCC(O)(c2ccc(Cl)cc2)CC1	VACV Venus inh inconclusive, FMDV antiviral inconclusive, HCV inh 10µM
COc1cc(C2CC(=O)c3cnc(N4CCN(CCO)CC4)nc3C2)cc(OC)c1OC (configuration not stated)	none (no result: HCV inh)
CCCCN(Cc1cccs1)S(=O)(=O)c1ccc(-c2ccc(=O)[nH]n2)s1	HCMV antiviral -68
C1=C2C[N+]3(CCCC3)CC2Cc2ccc3ccccc3c21 (configuration not stated)	HCMV antiviral -65, HCV inh inconclusive
O=c1c2ccccc2nc(/C=C/c2cccnc2)n1Cc1ccccc1	HCMV antiviral -97.6
COc1cc(F)ccc1Oc1cccc2c1S(=O)(=O)N([C@H](C)c1ccccc1)C[C@@H](COCc1ccccc1)O2	none (no result: VACV Venus inh, FMDV antiviral, Vaccinia mCherry, HCV inh)
CCOC(=O)[C@]12CCCC=C1N(Cc1ccc(Cl)cc1Cl)C(=O)[C@H](CC(=O)NCC13CC4CC(CC(C4)C1)C3)C2	none (no result: HCV inh)
C=C(C)CN(CC)c1nc(N)c2c(N)nc3c(c2c1C#N)CC(=O)N3C12CC3CC(CC(C3)C1)C2	HCMV antiviral -69.4, FMDV antiviral inconclusive, Vaccinia mCherry inconclusive, HCV inh 3.98µM
O=c1c2ccccc2nc(/C=C/c2cccnc2)n1CCc1ccccc1	HCMV antiviral -74.8
Cc1nn(C)c(C)c1NS(=O)(=O)c1ccc(N2CCCC2=O)cc1	HCMV antiviral -62, FMDV antiviral inconclusive, Vaccinia mCherry inconclusive, HCV inh inconclusive
COCCN(CCOC)Cc1c(O)ccc2c1O/C(=C\c1ccc(C)o1)C2=O	HCMV antiviral -88
CCOC(=O)C1=C(c2ccccc2)c2ccccc2N(S(=O)(=O)C(F)(F)F)C1C(=O)OCC (configuration not stated)	HCV inh 2.82µM
COc1ccc(CN2C(=O)Cc3c2nc(N)c2c(N)nc(N4CCCCC4)c(C#N)c32)cc1	none (no result: HCMV antiviral, VACV Venus inh, FMDV antiviral, Vaccinia mCherry)
COc1ccc(Cn2nnnc2CN(Cc2cc3ccc(C)cc3[nH]c2=O)C2CCCC2)cc1	VACV Venus inh inconclusive, HCV inh 10µM
Cc1cnc(C(=O)OCc2ccc(C#N)cc2)cn1	none
Nc1cc2nsnc2cc1Br	HCMV antiviral -107, VACV Venus inh inconclusive, FMDV antiviral inconclusive, Vaccinia mCherry inconclusive, HCV inh inconclusive
COc1ccc(OCC(=O)Nc2nccs2)cc1	none
COC(=O)c1cc(O)cc(OC)c1C(=O)c1c(O)cc(C)cc1O	none
CCN(CC)c1ccc(/C=N/NC(=O)c2ccc3nc[nH]c3c2)c(O)c1	VACV Venus inh inconclusive, Vaccinia mCherry 11µM, HCV inh 5µM (no result: HCMV antiviral)
CN(C)CCCNC(=O)C1(O)c2cc(Br)ccc2NC(=O)N1c1c(F)cccc1F (configuration not stated)	none (no result: VACV Venus inh, Vaccinia mCherry)
O=C(Nc1cccc(Cl)c1)C1CCCN(c2nn3cc(-c4ccc(F)cc4)nc3s2)C1 (configuration not stated)	none (no result: HCV inh)
Cc1ccc(Oc2cccc3c2S(=O)(=O)N([C@H](C)c2ccccc2)C[C@@H](COCc2ccccc2)O3)cc1	HCMV antiviral -78 (no result: VACV Venus inh, FMDV antiviral, Vaccinia mCherry, HCV inh)
CCOC(=O)c1c(C)[nH]c(C)c1S(=O)(=O)N(C)CC(=O)Nc1ccc(OC)cc1	none (no result: HCV inh)
S=c1[nH]nc(C2CCCCC2)n1Cc1ccccc1	HCMV antiviral inconclusive
O=C(OCn1ncc(Cl)c(Cl)c1=O)c1cccc(C(F)(F)F)c1	FMDV antiviral 14.1µM, HCV inh inconclusive (no result: HCMV antiviral, VACV Venus inh, Vaccinia mCherry)
COc1ccc(CSc2ccc(-c3nc4ccccn4c3NCc3ccccc3)cc2OC)cc1	HCMV antiviral -64.8, FMDV antiviral inconclusive, HCV inh inconclusive
CCOC(=O)C1CCN(C(=O)C2CCN(C3=NS(=O)(=O)C(c4ccc(C)cc4)=C3CC)CC2)CC1	none (no result: HCV inh)
O=[N+]([O-])c1ccc(-c2csc(Nc3ccccc3)[n+]2Cc2ccccc2)cc1	none
O=C(NCCc1nc2ccccc2n1CCOc1ccccc1)C1CCCCC1	none (no result: HCMV antiviral, FMDV antiviral, HCV inh)
S=C(NCc1ccc(Cl)cc1)NCc1ccco1	none (no result: VACV Venus inh, Vaccinia mCherry)
Cc1ccc(C(=O)N/N=C/c2nc3ccccc3n2C)cc1	HCMV antiviral -65.6, HCV inh inconclusive (no result: FMDV antiviral)
CCOC(=O)c1cc(-c2ccccc2)sc1NC(=O)C(C)OC(=O)c1cccnc1OCC (configuration not stated)	HCV inh 3.5µM
Cc1ccc(Nc2cc(C)c3c(O)cccc3n2)cc1C	HCV inh inconclusive (no result: VACV Venus inh, Vaccinia mCherry)
N#Cc1c(N(CCO)CCO)nc(N)c2c(N)nc3c(c12)CC(=O)N3CC1CCCO1 (configuration not stated)	none (no result: VACV Venus inh, Vaccinia mCherry)
COc1ccc(C)cc1N(C(=O)c1ccco1)C(C(=O)NC1CCCC1)c1ccc(N2CCOCC2)cc1 (configuration not stated)	none
COc1ccc(CCNC(=O)c2cc(Sc3cccc(Cl)c3)nc3ccccc23)cc1OC	HCMV antiviral -83.6, FMDV antiviral inconclusive (no result: HCV inh)
CCCCN1C(=O)Cc2c1nc(N)c1c(N)nc(N(CCC)CCC)c(C#N)c21	HCV inh 3.98µM
Clc1ccccc1C(c1ccccc1)(c1ccccc1)n1ccnc1	HCMV antiviral -69.7, FMDV antiviral inconclusive, HCV inh inconclusive
CCCCCCN1C[C@@H](O)[C@H](n2cc(COC(=O)c3ccccc3)nn2)C[C@@H]1c1ccc(OC)cc1	HCMV antiviral -101.5 (no result: HCV inh)
C[C@H](c1ccccc1)N1C[C@@H](COCc2ccccc2)Oc2cccc(N3CCCCC3)c2S1(=O)=O	HCMV antiviral -93 (no result: VACV Venus inh, FMDV antiviral, Vaccinia mCherry, HCV inh)
COc1ccc(CCNC(=O)c2cnn(-c3nccc(-c4cccs4)n3)c2C)cc1OC	VACV Venus inh inconclusive (no result: HCMV antiviral, HCV inh)
